Measurements as given in PubChem BioAssay (NCI).
This is part of a sample that, as a whole, favours compounds with a hit. Of some 83,000 tested, about 20% had one in any assay.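 Single-dose data. Exposure time 48 hours. Values below 10 considered active.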 Active and inactive are the calls of the source.

Legend:
Test in all cases: NCI-60 one-dose screen, 48 h (100 = growth as untreated, 0 = no growth, -100 = all killed)
Settings in all cases: 10 µM unless noted
T-47D breast = test system: T-47D breast
BT-549 breast = test system: BT-549 breast
MDA-MB-435 melanoma = test system: MDA-MB-435 melanoma
SW-620 colon = test system: SW-620 colon
MCF7 breast = test system: MCF7 breast
HCT-116 colon = test system: HCT-116 colon
HCC-2998 colon = test system: HCC-2998 colon
KM12 colon = test system: KM12 colon

Measured: growth

C#C[C@]1(O)CC[C@H]2[C@@H]3CC=C4c5sc(Nc6cccc(C)n6)nc5CC[C@]4(C)[C@H]3CC[C@@]21C
inactive: T-47D breast 37.7% | BT-549 breast 23.1% | HCT-116 colon 14.4% | HCC-2998 colon 47.5%
active: MDA-MB-435 melanoma -41.5% | SW-620 colon -22.6% | MCF7 breast -41.5%

CCCCCCNC(=O)Oc1ccc(/C(=C(/C)c2ccc(OC)cc2)c2ccc(OCCN3CCCC3)cc2)cc1
inactive: T-47D breast 59.7% | BT-549 breast 84.3% | MDA-MB-435 melanoma 74.4% | SW-620 colon 62.6% | MCF7 breast 18.2% | HCT-116 colon 31.4% | HCC-2998 colon 87.9%

CCOC(=O)c1ccc(N/C=C/C(=O)c2ccccc2)cc1
inactive: T-47D breast 84.6% | BT-549 breast 114% | MDA-MB-435 melanoma 92.7% | SW-620 colon 100% | MCF7 breast 88.2% | HCT-116 colon 96.5% | HCC-2998 colon 109%

O=C1NC(=O)c2c1c1c3ccccc3ccc1c1[nH]c3ccccc3c21
active: BT-549 breast 7.84% | MDA-MB-435 melanoma 9.08% | MCF7 breast 3.61%
inactive: T-47D breast 11.8% | SW-620 colon 28.2% | HCT-116 colon 14.4% | HCC-2998 colon 46.1%

Cc1ccc(-c2csc(N/N=C/c3nc4ccccc4n3C3CC3)n2)cc1
inactive: BT-549 breast 73.1% | MDA-MB-435 melanoma 92.4% | MCF7 breast 50.2% | HCT-116 colon 89.3% | HCC-2998 colon 90%
active: T-47D breast -50.9% | SW-620 colon -72%

CN1CCN(c2ccc3c(C(N)=O)c(NC(=O)c4ccc(C(C)(C)C)cc4)sc3c2)CC1
inactive: T-47D breast 92.3% | BT-549 breast 89.9% | MDA-MB-435 melanoma 95.1% | SW-620 colon 43.6% | MCF7 breast 39.7% | HCT-116 colon 37.6% | HCC-2998 colon 96.2% | KM12 colon 81.7%

O=C1[C@H]2Cc3c([nH]c4ccccc34)[C@@H](c3c(Cl)cccc3Cl)N2C(=O)CN1C1CCN(Cc2ccccc2)CC1
inactive: T-47D breast 102% | BT-549 breast 106% | SW-620 colon 44.5% | MCF7 breast 47.5% | HCC-2998 colon 102% | KM12 colon 84.5%
active: MDA-MB-435 melanoma 0.213% | HCT-116 colon -1.46%

CCOC(=O)c1c(NCC(=O)Nc2cccc([N+](=O)[O-])c2)sc2c1CCCC2
active: T-47D breast -28.2% | BT-549 breast -57.3% | MDA-MB-435 melanoma -91.5% | SW-620 colon -2.82% | MCF7 breast -12.8% | HCT-116 colon -21% | HCC-2998 colon -76.5% | KM12 colon -20.4%

COc1ccc(-c2no[n+]([O-])c2Nc2ccccc2Br)cc1
inactive: T-47D breast 80% | BT-549 breast 113% | MDA-MB-435 melanoma 107% | SW-620 colon 101% | MCF7 breast 84.9% | HCT-116 colon 93.7% | HCC-2998 colon 111% | KM12 colon 101%

O=C1Nc2ccc(Br)cc2/C1=N\c1nnc(-c2ccc(Cl)cc2)o1
inactive: T-47D breast 76.7% | BT-549 breast 63.1% | SW-620 colon 16.5% | MCF7 breast 34.9% | HCT-116 colon 49.2% | HCC-2998 colon 96.2% | KM12 colon 70%
active: MDA-MB-435 melanoma -20.7%

N#C/C(=C\c1ccc2ccccc2c1)C(=O)Nc1sc2c(c1C#N)CCC2
inactive: T-47D breast 87.5% | BT-549 breast 94.6% | MDA-MB-435 melanoma 107% | SW-620 colon 111% | MCF7 breast 94.8% | HCT-116 colon 106% | HCC-2998 colon 113% | KM12 colon 101%

CCN1C(=O)N(CC)C2C1NN=C1SC(c3ccccc3)=CC(=O)N12 (stereo not given)
inactive: T-47D breast 42.1% | SW-620 colon 18.3% | MCF7 breast 17.7% | HCT-116 colon 14.9% | HCC-2998 colon 21.1% | KM12 colon 27.2%
active: BT-549 breast -4.35% | MDA-MB-435 melanoma -33.3%

Cc1ccc(NC(=O)c2ccc(CN3CCN(C)CC3)c(I)c2)cc1Oc1ccc(-c2[nH]nc3ncnc(N)c23)cc1
inactive: T-47D breast 112% | BT-549 breast 103% | HCC-2998 colon 108% | KM12 colon 20.7%
active: MDA-MB-435 melanoma -67.5% | SW-620 colon -67.3% | MCF7 breast -27% | HCT-116 colon -26.6%

COc1cc2oc(-c3cccc(NC(=O)c4cc(NC(=O)[C@H](C)N)ccc4Cl)c3)cc(=O)c2c(OC)c1OC
inactive: T-47D breast 67.9% | BT-549 breast 108% | MDA-MB-435 melanoma 105% | SW-620 colon 104% | MCF7 breast 91.4% | HCT-116 colon 94.9% | HCC-2998 colon 100% | KM12 colon 96.3%

CCN1C(=O)N(CC)C2SC(N/N=C/C=C/c3ccccc3OC)=NC21 (stereo not given)
inactive: T-47D breast 67.3% | BT-549 breast 18.7% | SW-620 colon 20.4% | MCF7 breast 12.9% | KM12 colon 11.6%
active: MDA-MB-435 melanoma -16.7% | HCT-116 colon 6.23% | HCC-2998 colon 8.41%

COc1cc(NC2=C(Cl)C(=O)c3nc(C)ccc3C2=O)cc(OC)c1
active: T-47D breast -56% | MDA-MB-435 melanoma -87.4% | SW-620 colon -90.2% | MCF7 breast -51.7% | HCT-116 colon -97.8%
inactive: BT-549 breast 24.1% | HCC-2998 colon 14.4% | KM12 colon 39.3%

O=c1oc2ccc(-c3ccc(F)cc3F)cc2c(=O)n1-c1ccc(F)c(F)c1
active: T-47D breast 9.12% | BT-549 breast -2.01% | MDA-MB-435 melanoma 3.43% | MCF7 breast 2.02% | HCT-116 colon 6.87% | KM12 colon 3.33%
inactive: SW-620 colon 12.7% | HCC-2998 colon 14.5%

CCN1C/C(=N\S(=O)(=O)c2ccccc2)N(CC)C1=S
inactive: T-47D breast 102% | BT-549 breast 97.3% | MDA-MB-435 melanoma 101% | SW-620 colon 107% | MCF7 breast 97.3% | HCT-116 colon 91.5% | HCC-2998 colon 98.4% | KM12 colon 103%

Oc1ccc(CSc2nnc(-c3cnccn3)o2)c2cccnc12
active: MCF7 breast 5.44%
inactive: T-47D breast 18.5% | BT-549 breast 31.7% | MDA-MB-435 melanoma 13.1% | SW-620 colon 12.9% | HCT-116 colon 14.5% | HCC-2998 colon 13.2% | KM12 colon 12.5%

O=S(=O)(Nc1ccc(-n2cnc3cc(-c4ccc(O)cc4)ccc32)cc1)C1CC1
inactive: T-47D breast 72.9% | BT-549 breast 91.9% | MDA-MB-435 melanoma 87.7% | SW-620 colon 102% | MCF7 breast 73.9% | HCT-116 colon 92.7% | HCC-2998 colon 103% | KM12 colon 68.7%

C/C=C/C=C1\C[C@H]2CO[C@H](O2)C1=O
inactive: T-47D breast 98.4% | BT-549 breast 127% | MDA-MB-435 melanoma 101% | SW-620 colon 69.1% | MCF7 breast 67.1% | HCT-116 colon 82.3% | HCC-2998 colon 114% | KM12 colon 103%

COc1ccc([C@H]2[C@H](O)C(=O)N2c2cc(OC)c(OC)c(OC)c2)cc1O
inactive: T-47D breast 75.8% | SW-620 colon 17% | HCC-2998 colon 19.5% | KM12 colon 13.1%
active: BT-549 breast -9.8% | MDA-MB-435 melanoma -13.1% | MCF7 breast 8.66% | HCT-116 colon -8.58%

CCN1C(=O)N(CC)C2SC(N/N=C/c3ccc(OC)cc3)=NC21 (stereo not given)
inactive: T-47D breast 80.9% | BT-549 breast 18.9% | SW-620 colon 20.2% | MCF7 breast 15.2% | HCC-2998 colon 13.5% | KM12 colon 13.9%
active: MDA-MB-435 melanoma 0.665% | HCT-116 colon 6.83%

CNC(=O)c1cc(N2CCc3cc(NC(=O)Nc4ccc(Cl)c(Cl)c4)ccc32)ccn1
inactive: T-47D breast 63.4% | BT-549 breast 77% | MDA-MB-435 melanoma 84.2% | SW-620 colon 114% | MCF7 breast 63.3% | HCT-116 colon 92.7% | HCC-2998 colon 98% | KM12 colon 30.4%

CN1C(=O)N(C)C2C1NN=c1s/c(=C\c3ccccn3)c(=O)n12 (stereo not given)
inactive: T-47D breast 108% | BT-549 breast 99.2% | MDA-MB-435 melanoma 88.5% | SW-620 colon 99.3% | MCF7 breast 91.9% | HCT-116 colon 108% | HCC-2998 colon 104% | KM12 colon 91.6%

COc1ccc(/C=N/Nc2nc(N/N=C/c3ccc(OC)cc3O)nc(N3CCOCC3)n2)c(O)c1
inactive: T-47D breast 42.4% | BT-549 breast 90.3% | MDA-MB-435 melanoma 81% | SW-620 colon 36.3% | MCF7 breast 51.7% | HCT-116 colon 34.4% | HCC-2998 colon 81.1% | KM12 colon 51.4%

CN1CCN(c2ccc(C(=O)/C=C/c3ccc(Cl)c(C(F)(F)F)c3)cc2)CC1
inactive: T-47D breast 29.6% | BT-549 breast 109% | MDA-MB-435 melanoma 13.7% | HCT-116 colon 16.1% | HCC-2998 colon 33.7% | KM12 colon 27.3%
active: SW-620 colon 1.29% | MCF7 breast 7.85%

N#Cc1c(NC(=O)c2ccc(F)c(Cl)c2)sc2c1CCC(=O)C2
inactive: HCC-2998 colon 25.8%
active: T-47D breast -18.3% | BT-549 breast 2.09% | MDA-MB-435 melanoma -39.5% | SW-620 colon -24% | MCF7 breast 4.86% | HCT-116 colon 0.878% | KM12 colon 4.23%

Fc1ccccc1/C=C(/C1=NCCN1)n1cnc2ccccc21
inactive: T-47D breast 99.1% | BT-549 breast 102% | MDA-MB-435 melanoma 96.2% | SW-620 colon 101% | MCF7 breast 86.2% | HCT-116 colon 98.7% | HCC-2998 colon 102% | KM12 colon 96.5%

N#C/C(=C\c1ccc(-c2ccc(F)cc2)o1)C(=O)Nc1ncc(Cc2ccc(Cl)cc2Cl)s1
active: T-47D breast -5.01% | BT-549 breast -15.8% | MDA-MB-435 melanoma -20.4% | SW-620 colon -67.1% | MCF7 breast -5.46% | HCT-116 colon -61.4%
inactive: HCC-2998 colon 79.8% | KM12 colon 13.4%
